The list is not random: actives were taken first. Their share in the collection is about 3.6%.
Autofluor counter = flagged as autofluorescent in microsphere protease counterscreen; compound autofluorescence counterscreen, microsphere flow cytometry; active compounds read high; fluorescence intensity (test concentration not listed); 3.1% of 360,000 active; AID 624483; in the data active = fluorescence intensity above about 16000; inconclusive = no clear call, values can overlap the other calls
BJeLR viability = MLPCN primary cell-based screen for lethality selective to Ras in HRASV12 cells. BJeLR (HRASV12) viability, CellTiter-Glo ATP luminescence, 48 h. AID 1554, 2009. 0.17% of 300,000 active. inhibition, % (test concentration not listed); in the data active = inhibition above about 50%; inconclusive = no clear call, values can overlap the other calls
BoNT-F LC inh = BoNT/F light chain protease inhibitors, primary screen, biochemical, flow cytometry, MLPCN library; Botulinum neurotoxin type F light chain protease (Clostridium botulinum); Multiplex microsphere protease cleavage assay; inhibition, % at 10 µM; 0.22% of 360,000 active; in the data active = inhibition above about 35%, passing the limit was not always enough; inconclusive = no clear call, values can overlap the other calls; note: plate controls were buffer without enzyme for full effect and enzyme alone for no effect
BoNT A protease = BoNT/A light chain protease inhibitors, primary screen, biochemical, flow cytometry, MLPCN library; inhibition, % at 10 µM; multiplex microsphere protease substrate cleavage; 0.17% of 360,000 active; Botulinum neurotoxin type A light chain protease (Clostridium botulinum A str. ATCC 3502); note: plate controls were buffer without enzyme for full effect and enzyme alone for no effect
SARS 3CLpro inh = SARS-CoV 3CLpro protease inhibitors, primary screen, biochemical, quenched FRET; inhibition, % at 6 µM; 0.14% of 290,000 active; recombinant SARS-CoV 3CLpro, quenched FRET peptide cleavage; in the data active = inhibition above about 12%
Anthrax LF inh2 = Bacillus anthracis LF protease inhibitors, primary screen, biochemical, multiplex microsphere, MLPCN library; Lethal factor (Bacillus anthracis), P15917; inhibition, % at 10 µM; 0.12% of 360,000 active; AID 588501, 2011; multiplex microsphere protease cleavage assay; note: plate controls were buffer without enzyme for full effect and enzyme alone for no effect
Target sequence (P15917 whole entry, looked up): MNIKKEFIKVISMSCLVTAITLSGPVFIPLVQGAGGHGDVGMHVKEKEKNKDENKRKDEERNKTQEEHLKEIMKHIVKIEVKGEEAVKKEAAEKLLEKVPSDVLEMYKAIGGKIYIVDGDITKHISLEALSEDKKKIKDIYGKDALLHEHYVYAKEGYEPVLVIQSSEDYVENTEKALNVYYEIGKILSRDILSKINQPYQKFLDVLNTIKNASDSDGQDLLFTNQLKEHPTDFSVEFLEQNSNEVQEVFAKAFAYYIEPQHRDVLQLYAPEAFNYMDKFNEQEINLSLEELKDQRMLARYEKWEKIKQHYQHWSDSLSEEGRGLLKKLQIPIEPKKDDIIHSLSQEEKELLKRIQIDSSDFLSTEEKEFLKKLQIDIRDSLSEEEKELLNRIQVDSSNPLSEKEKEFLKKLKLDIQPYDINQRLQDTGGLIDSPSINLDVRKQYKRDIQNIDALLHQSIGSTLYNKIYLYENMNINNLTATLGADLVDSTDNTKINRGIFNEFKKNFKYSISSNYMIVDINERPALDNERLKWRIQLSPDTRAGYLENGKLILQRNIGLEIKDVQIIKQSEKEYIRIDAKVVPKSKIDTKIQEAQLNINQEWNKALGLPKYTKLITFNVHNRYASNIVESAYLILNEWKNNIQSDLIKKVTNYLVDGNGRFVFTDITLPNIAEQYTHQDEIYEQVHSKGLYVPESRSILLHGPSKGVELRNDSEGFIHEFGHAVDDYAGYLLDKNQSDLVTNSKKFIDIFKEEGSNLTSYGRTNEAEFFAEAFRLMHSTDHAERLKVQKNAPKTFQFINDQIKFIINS
Active calls of the source: *. Cut-off read from the data, not from the text of the source, unless noted: active = inhibition above about 30%; inconclusive = no clear call, values can overlap the other calls; inactive = below that.

`CCOc1ccc2[nH]c(=O)c(C(c3nnnn3C3CCCCC3)N3CCN(CC)CC3)cc2c1` (stereo unspecified) gave Autofluor counter 21002*, BJeLR viability 7, BoNT-F LC inh -2, BoNT A protease inconclusive, SARS 3CLpro inh -1 and Anthrax LF inh2 2.
`Cc1ccc(NC(=O)Cn2cccc2)cc1` gave Autofluor counter 2698, BJeLR viability 4, BoNT-F LC inh -3, BoNT A protease -1, SARS 3CLpro inh -4 and Anthrax LF inh2 -2.
Screening Cc1cc(=O)oc2cc(OCC3CC(c4ccc(Br)cc4)=NO3)ccc12 (stereo unspecified) returned Autofluor counter 19620*, BJeLR viability 5, BoNT-F LC inh 2, BoNT A protease 2, SARS 3CLpro inh 4 and Anthrax LF inh2 -2.
Screening O=C(COC(=O)[C@H](Cc1ccccc1)NC(=O)c1cccs1)NC1CC1 returned Autofluor counter 1984, BJeLR viability -13, BoNT-F LC inh -2, BoNT A protease 0, SARS 3CLpro inh 2 and Anthrax LF inh2 -1.
For CC1CC(CC(C)C(=O)Nc2nncs2)C(=O)O1 (stereo unspecified) the results were Autofluor counter 22855*, BJeLR viability -6, BoNT-F LC inh 2, BoNT A protease inconclusive, SARS 3CLpro inh 0 and Anthrax LF inh2 1.
O=C(Cn1c(C(F)(F)F)nc2ccccc21)OCC(=O)c1c[nH]c2ccccc12 was read as Autofluor counter 4605, BJeLR viability 11, BoNT-F LC inh -9, BoNT A protease 57*, SARS 3CLpro inh 6 and Anthrax LF inh2 20.
For COc1ccc(C(=O)Nc2ccc(N3CCOCC3)cc2)cc1S(=O)(=O)N1CCOCC1 the results were Autofluor counter inconclusive, BoNT-F LC inh 3, BoNT A protease 3 and Anthrax LF inh2 8.
`O=C(CSc1nc2ccccc2[nH]1)NCCCn1ccnc1` gave Autofluor counter 16490*, BJeLR viability 1, BoNT-F LC inh 1, BoNT A protease 1, SARS 3CLpro inh -2 and Anthrax LF inh2 0.
Cn1c2c(c3ccccc31)CCSC2=O was read as Autofluor counter 22095*, BJeLR viability 6, BoNT-F LC inh 1, BoNT A protease 0, SARS 3CLpro inh -1 and Anthrax LF inh2 -5.
Screening Cc1oc(-c2ccccc2F)nc1CN1CCC(C(=O)NCc2cccnc2)CC1 returned Autofluor counter 20391*, BJeLR viability 0, BoNT-F LC inh 1, BoNT A protease 1, SARS 3CLpro inh -1 and Anthrax LF inh2 -1.
Cc1ccc2c(c1)c1nc3ccccc3nc1n2C was read as Autofluor counter 3344, BJeLR viability -3, BoNT-F LC inh 21, BoNT A protease 24, SARS 3CLpro inh -2 and Anthrax LF inh2 4.
O=C(O)c1ccc(S(=O)(=O)N(Cc2ccccc2)C2CCCCC2)cc1 was read as Autofluor counter 4158, BJeLR viability 0, BoNT-F LC inh 18, BoNT A protease 2, SARS 3CLpro inh -2 and Anthrax LF inh2 1.
`Cc1ccc(-n2c(Cc3ccccc3)nnc2SCC(=O)NNC(=O)Cc2ccccc2)cc1` gave Autofluor counter 16282*, BJeLR viability 7, BoNT-F LC inh -3, BoNT A protease 0, SARS 3CLpro inh 1 and Anthrax LF inh2 -3.
`COc1cc(/C=C2/N=C(C3CCCCC3)OC2=O)cc(OC)c1OC` gave Autofluor counter 20975*, BJeLR viability 3, BoNT-F LC inh 1, BoNT A protease inconclusive, SARS 3CLpro inh 1 and Anthrax LF inh2 -4.
Screening CCC(C)NC(=O)C1CCC(CNS(=O)(=O)c2ccccc2)CC1 (stereo unspecified) returned Autofluor counter 3028, BJeLR viability 5, BoNT-F LC inh 6, BoNT A protease 1, SARS 3CLpro inh -5 and Anthrax LF inh2 9.
`N=c1c(S(=O)(=O)c2ccccc2)cc2c(=O)n3ccccc3nc2n1CCCN1CCOCC1` gave Autofluor counter 3900, BJeLR viability 4, BoNT-F LC inh 0, BoNT A protease 1, SARS 3CLpro inh 3 and Anthrax LF inh2 -8.
CN1C(=O)NC(c2ccccc2)C2=C1CN(c1ccc3ccccc3c1)C2=O (stereo unspecified) was read as Autofluor counter 2546, BJeLR viability 7, BoNT-F LC inh -2, BoNT A protease 0, SARS 3CLpro inh -2 and Anthrax LF inh2 -1.
`O=C(Cn1c(=O)n(CCC(=O)N2CCCCC2)c(=O)c2sccc21)NCc1ccccc1` gave Autofluor counter 5332, BJeLR viability -1, BoNT-F LC inh -4, BoNT A protease 0, SARS 3CLpro inh -8 and Anthrax LF inh2 0.
`Cc1cccc2cc(C(c3nnnn3CC3CCCO3)N3CCOCC3)c(=O)[nH]c12` (stereo unspecified) gave Autofluor counter 18150*, BJeLR viability -2, BoNT-F LC inh 8, BoNT A protease inconclusive, SARS 3CLpro inh 2 and Anthrax LF inh2 -7.
For COc1ccc(N2C(=O)CC(SCCc3nc4ccccc4[nH]3)C2=O)cc1 (stereo unspecified) the results were Autofluor counter 19552*, BJeLR viability 0, BoNT-F LC inh 4, BoNT A protease 4, SARS 3CLpro inh 1 and Anthrax LF inh2 0.
Screening Cc1c(NC(=O)CSc2nnnn2C)c(=O)n(-c2ccccc2)n1C returned Autofluor counter 5702, BJeLR viability -5, BoNT-F LC inh -2, BoNT A protease 1, SARS 3CLpro inh -1 and Anthrax LF inh2 3.
`NC(=N\N=CCc1ccccc1)/C(N)=N/N=CCc1ccccc1` gave Autofluor counter 3761, BoNT-F LC inh -7, BoNT A protease 1 and Anthrax LF inh2 -9.
For Cn1c(CSCc2ccc(Cl)cc2)n[nH]c1=S the results were Autofluor counter 3692, BJeLR viability -4, BoNT-F LC inh -2, BoNT A protease -1, SARS 3CLpro inh 0 and Anthrax LF inh2 -11.
`CC1(C)NC(=O)N(CC(=O)OCC(=O)NC(=O)c2ccccc2)C1=O` gave Autofluor counter inconclusive, BJeLR viability -6, BoNT-F LC inh -23, BoNT A protease -4 and Anthrax LF inh2 -6.
Cc1ccc(S(=O)(=O)Nc2ccc3c(c2)OCCO3)c(C)c1NS(C)(=O)=O was read as Autofluor counter 3718, BJeLR viability 6, BoNT-F LC inh -22, BoNT A protease 2, SARS 3CLpro inh -1 and Anthrax LF inh2 -9.
Screening NC(=O)Cn1c(=O)n(Cc2ccco2)c(=O)c2c3c(sc21)CCCCC3 returned Autofluor counter 18631*, BJeLR viability 4, BoNT-F LC inh 8, BoNT A protease inconclusive, SARS 3CLpro inh -3 and Anthrax LF inh2 -1.

Bioassay records as filed in PubChem.
